Assays:
Assay in all cases: log2 ratio of Biotin-Ahx-Ub-VS probe labelling (fragment/DMSO); higher = less target engagement (more negative = stronger competition), active = hit call of the paper (q ≤ 0.05, log2 ratio ≤ -1)
Conditions in all cases: compound concentration: 200 uM; treatment time: 3 h
USP19 = molecular target: T1, USP19 (UniProt O94966)
T1 sequence (whole entry): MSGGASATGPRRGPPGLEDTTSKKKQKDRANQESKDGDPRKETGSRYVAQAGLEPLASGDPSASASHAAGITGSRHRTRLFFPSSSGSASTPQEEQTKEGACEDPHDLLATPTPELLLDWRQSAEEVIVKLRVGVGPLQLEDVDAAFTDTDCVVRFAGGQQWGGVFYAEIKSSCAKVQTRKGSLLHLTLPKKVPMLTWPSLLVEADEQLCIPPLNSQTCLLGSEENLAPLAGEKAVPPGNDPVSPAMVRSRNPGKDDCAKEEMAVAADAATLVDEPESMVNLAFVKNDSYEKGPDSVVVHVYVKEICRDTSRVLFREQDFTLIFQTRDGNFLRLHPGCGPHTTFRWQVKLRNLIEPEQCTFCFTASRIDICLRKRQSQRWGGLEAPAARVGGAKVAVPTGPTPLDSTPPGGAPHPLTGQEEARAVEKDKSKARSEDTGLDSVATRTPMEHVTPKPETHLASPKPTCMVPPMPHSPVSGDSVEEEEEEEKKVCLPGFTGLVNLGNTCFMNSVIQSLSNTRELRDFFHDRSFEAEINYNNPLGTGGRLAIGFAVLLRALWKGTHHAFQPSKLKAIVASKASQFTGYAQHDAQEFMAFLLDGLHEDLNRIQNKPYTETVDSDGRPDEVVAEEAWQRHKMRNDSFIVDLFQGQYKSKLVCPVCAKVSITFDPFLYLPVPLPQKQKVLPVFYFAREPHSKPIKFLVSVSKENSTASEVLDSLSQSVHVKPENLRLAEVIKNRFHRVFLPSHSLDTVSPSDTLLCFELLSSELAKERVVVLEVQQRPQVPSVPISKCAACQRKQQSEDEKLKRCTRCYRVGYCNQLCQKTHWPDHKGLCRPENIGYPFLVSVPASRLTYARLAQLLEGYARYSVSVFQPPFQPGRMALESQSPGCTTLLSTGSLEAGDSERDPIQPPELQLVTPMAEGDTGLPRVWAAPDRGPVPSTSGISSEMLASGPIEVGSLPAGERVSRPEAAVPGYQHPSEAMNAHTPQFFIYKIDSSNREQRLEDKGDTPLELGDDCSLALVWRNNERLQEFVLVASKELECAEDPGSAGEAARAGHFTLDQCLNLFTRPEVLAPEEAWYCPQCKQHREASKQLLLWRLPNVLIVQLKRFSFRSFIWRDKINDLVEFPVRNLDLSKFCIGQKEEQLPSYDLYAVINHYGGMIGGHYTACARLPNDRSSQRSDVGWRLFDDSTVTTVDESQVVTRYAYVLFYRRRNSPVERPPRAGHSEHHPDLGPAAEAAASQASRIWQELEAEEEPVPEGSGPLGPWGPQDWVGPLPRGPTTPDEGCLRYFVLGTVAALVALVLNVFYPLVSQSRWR
Summary of the method: (§1)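 Labelled DUBs from HEK293T lysate were NeutrAvidin-enriched, digested with LysC and trypsin, and run by diaPASEF LC-MS/MS. Before that, each 495 µg sample in Tris/CHAPS/IGEPAL buffer with protease inhibitors was treated in triplicate with fragment at 200 µM or vehicle for 3 h, then with Biotin-Ahx-Ub-VS at 0.5 µM final for 1 h. Values are average log2 ratios of fragment over vehicle by unpaired t-test, based on global-median-normalised Spectronaut label-free quantities from proteins with ≥2 unique peptides.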

USP22 = molecular target: T2, USP22 (UniProt Q9UPT9)
T2 sequence (whole entry): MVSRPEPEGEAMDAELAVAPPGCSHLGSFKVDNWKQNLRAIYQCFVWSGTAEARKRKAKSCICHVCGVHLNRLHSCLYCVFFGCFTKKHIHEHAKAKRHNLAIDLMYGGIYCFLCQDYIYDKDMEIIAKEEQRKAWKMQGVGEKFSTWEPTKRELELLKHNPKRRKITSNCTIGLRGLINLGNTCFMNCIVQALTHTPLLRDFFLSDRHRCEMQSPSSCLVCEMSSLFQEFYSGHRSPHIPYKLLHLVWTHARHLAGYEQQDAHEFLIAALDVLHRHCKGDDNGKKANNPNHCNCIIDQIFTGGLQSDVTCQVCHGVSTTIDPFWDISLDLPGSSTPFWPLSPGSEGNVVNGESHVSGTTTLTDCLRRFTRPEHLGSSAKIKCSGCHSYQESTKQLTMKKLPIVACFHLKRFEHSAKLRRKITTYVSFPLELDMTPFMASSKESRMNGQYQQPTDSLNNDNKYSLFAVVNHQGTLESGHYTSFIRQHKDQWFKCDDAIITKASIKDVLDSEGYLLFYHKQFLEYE
Summary of the method: as §1

USP24 = USP24 (UniProt Q9UPU5)
Summary of the method: as §1

USP25 = molecular target: T3, USP25 (UniProt Q9UHP3)
T3 sequence (whole entry): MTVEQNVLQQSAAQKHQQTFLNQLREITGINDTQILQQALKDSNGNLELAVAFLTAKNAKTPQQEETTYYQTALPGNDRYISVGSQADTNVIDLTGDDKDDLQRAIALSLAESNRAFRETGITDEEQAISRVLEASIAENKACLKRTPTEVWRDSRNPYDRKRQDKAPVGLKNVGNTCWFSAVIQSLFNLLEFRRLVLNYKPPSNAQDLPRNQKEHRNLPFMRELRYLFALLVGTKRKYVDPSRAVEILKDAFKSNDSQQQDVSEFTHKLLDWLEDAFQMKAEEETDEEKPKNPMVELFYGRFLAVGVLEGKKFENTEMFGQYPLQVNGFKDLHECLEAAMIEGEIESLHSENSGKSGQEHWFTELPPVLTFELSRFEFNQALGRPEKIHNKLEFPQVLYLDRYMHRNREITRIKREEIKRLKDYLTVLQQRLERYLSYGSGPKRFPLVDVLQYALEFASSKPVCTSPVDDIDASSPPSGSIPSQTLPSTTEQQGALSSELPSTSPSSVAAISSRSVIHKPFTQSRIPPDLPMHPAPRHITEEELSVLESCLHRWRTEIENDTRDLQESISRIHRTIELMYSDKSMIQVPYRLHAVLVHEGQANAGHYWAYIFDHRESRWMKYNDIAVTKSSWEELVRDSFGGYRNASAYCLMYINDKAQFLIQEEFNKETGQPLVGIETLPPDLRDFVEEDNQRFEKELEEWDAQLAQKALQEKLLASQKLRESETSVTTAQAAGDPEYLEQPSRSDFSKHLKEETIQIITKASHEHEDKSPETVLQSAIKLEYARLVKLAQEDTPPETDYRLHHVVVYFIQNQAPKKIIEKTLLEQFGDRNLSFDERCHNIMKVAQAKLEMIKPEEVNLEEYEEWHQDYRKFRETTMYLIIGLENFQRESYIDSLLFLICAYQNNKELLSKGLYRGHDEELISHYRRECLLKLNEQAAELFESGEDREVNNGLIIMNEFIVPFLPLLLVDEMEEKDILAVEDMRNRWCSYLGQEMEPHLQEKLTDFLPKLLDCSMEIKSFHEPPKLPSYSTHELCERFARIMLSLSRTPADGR
Summary of the method: as §1

USP28 = molecular target: T4, USP28 (UniProt Q96RU2)
T4 sequence (whole entry): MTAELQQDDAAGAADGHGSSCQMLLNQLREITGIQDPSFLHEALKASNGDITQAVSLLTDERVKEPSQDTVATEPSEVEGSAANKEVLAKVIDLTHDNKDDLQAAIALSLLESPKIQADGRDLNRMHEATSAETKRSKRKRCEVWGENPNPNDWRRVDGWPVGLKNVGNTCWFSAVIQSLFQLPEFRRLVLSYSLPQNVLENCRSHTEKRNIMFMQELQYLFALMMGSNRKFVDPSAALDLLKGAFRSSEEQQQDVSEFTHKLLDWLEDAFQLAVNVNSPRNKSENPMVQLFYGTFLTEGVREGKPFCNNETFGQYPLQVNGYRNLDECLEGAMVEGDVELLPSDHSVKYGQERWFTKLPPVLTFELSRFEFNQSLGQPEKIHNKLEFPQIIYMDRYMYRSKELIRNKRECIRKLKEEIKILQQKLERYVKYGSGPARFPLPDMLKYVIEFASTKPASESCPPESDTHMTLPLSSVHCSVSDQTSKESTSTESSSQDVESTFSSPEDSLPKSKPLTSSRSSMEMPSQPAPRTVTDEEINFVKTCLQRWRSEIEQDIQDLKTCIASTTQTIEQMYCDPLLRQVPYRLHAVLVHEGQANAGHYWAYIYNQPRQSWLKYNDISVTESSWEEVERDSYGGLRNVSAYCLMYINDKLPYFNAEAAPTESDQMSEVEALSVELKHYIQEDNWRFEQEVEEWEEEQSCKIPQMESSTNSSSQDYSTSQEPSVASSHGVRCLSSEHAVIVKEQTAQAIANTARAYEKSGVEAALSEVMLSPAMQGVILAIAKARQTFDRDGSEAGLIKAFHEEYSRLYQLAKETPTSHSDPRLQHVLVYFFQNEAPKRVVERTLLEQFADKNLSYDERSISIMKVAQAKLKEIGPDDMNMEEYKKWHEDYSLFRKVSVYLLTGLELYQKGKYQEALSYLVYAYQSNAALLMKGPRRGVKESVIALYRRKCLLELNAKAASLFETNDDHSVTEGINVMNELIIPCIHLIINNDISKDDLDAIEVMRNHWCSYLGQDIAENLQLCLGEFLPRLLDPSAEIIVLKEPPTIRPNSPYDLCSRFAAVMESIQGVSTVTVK
Summary of the method: as §1

Measured: log2 ratio of Biotin-Ahx-Ub-VS probe labelling

USP24, sequence (Q9UPU5 whole entry): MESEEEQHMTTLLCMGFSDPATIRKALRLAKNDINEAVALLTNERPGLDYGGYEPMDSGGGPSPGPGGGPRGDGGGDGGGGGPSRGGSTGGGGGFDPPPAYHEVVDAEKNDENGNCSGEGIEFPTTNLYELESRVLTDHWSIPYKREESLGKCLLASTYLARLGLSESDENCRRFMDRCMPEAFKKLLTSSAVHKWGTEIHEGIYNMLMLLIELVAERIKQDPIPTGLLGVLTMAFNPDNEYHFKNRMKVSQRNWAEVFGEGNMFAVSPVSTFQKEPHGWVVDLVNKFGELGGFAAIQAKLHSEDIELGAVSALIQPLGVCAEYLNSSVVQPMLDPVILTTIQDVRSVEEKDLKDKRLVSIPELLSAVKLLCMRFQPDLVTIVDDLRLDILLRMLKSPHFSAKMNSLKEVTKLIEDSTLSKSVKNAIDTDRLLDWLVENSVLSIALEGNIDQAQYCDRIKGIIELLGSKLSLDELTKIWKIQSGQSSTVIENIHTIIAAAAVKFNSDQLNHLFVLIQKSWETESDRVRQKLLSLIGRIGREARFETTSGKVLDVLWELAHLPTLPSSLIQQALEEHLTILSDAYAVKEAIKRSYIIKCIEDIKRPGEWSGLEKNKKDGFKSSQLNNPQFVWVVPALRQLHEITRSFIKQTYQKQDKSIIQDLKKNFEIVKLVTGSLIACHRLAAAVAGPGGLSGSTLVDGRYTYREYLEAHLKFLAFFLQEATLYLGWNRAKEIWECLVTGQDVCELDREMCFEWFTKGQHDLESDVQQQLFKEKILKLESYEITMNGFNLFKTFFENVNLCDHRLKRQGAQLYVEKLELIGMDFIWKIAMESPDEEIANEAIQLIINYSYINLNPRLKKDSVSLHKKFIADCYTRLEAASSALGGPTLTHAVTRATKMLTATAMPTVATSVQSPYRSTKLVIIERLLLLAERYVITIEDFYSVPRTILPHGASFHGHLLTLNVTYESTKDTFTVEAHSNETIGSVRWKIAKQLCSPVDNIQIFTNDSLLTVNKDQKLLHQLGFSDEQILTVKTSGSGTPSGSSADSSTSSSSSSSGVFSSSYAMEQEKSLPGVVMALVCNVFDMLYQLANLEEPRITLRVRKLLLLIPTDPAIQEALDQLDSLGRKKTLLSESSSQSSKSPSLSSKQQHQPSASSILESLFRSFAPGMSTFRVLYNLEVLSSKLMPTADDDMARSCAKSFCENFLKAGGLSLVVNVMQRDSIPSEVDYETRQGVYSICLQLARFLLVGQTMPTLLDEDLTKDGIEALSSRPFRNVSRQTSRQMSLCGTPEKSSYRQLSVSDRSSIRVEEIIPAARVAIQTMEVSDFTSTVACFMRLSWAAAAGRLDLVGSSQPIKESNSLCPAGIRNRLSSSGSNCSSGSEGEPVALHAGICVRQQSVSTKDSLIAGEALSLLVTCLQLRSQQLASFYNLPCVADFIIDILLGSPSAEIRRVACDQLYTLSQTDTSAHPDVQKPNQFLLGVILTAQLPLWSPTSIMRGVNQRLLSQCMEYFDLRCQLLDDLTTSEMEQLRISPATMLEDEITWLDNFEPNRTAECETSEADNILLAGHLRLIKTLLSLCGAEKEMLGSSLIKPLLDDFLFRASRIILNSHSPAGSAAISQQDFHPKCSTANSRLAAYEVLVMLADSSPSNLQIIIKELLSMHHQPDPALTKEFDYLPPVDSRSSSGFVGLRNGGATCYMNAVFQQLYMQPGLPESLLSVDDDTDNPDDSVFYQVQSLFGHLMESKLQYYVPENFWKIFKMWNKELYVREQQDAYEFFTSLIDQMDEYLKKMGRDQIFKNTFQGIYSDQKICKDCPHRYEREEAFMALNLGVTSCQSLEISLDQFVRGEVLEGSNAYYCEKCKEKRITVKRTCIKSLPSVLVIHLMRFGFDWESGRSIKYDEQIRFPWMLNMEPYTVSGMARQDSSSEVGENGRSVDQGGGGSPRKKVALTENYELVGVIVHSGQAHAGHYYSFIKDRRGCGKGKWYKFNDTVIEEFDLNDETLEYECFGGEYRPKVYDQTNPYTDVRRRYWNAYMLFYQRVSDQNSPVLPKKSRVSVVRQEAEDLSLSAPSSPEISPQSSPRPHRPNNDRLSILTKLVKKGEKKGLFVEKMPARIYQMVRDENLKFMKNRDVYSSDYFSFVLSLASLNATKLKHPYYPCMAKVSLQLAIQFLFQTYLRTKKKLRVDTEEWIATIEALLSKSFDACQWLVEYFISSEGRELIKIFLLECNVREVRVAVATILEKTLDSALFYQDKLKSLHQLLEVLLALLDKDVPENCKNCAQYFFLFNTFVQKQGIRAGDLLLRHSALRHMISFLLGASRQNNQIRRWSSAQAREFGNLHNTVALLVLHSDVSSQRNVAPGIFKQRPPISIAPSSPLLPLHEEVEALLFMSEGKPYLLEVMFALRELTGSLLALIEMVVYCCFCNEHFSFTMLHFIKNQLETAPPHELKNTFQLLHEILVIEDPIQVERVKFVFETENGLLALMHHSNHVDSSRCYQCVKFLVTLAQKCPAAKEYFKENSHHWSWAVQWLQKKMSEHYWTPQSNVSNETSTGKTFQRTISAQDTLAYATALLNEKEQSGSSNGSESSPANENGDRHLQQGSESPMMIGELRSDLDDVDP

Cc1nc(CC2CCN(C(=O)CCl)CC2)no1
inactive: USP19 -0.747 | USP22 -0.386 | USP24 -0.783 | USP25 -0.763 | USP28 -0.873

Reference: the supplement of paper PMC11732987, “Enantioselective OTUD7B fragment discovery through chemoproteomics screening and high-throughput optimisation” (Communications Chemistry, 2025)
